A selection: hits, their analogues and other compounds. The true share with any hit is near 3.5%.
TEAD-YAP inh: TEAD-YAP interaction inhibition | HEK-TIYL cells, TEAD-Gal4/YAP UAS-luciferase luminescence | inhibition, % at 9.12 µM | 640,000 tested, 1.4% active; in the data active = inhibition above about 32%;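 also: 0% = median of test compound wells and 100% = reference inhibitor wells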
GPR151 activ: activates the human receptor GPR151; Q8TDV0; PathHunter beta-arrestin GPR151 cells, luminescence; activation, % at 11.2 µM; 650,000 tested, 1% active; AID 1508602; in the data active = activation above about 4.9%;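 also: 0% = median of compound wells and 100% = cells with positive control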
FBW7 act: human FBW7 E3 ligase activation, primary screen | AlphaScreen FBW7–phospho-cyclin E peptide binding, activator screen | normalized activity (activation), % at 26.1 µM | 650,000 tested, 0.13% active; in the data active = normalized activity above about 1.9%;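 also: purified mutant Fbw7 with reduced substrate affinity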
MITF primary: blocks human microphthalmia-associated transcription factor; 650,000 tested, 0.91% active; AID 1259374; AlphaScreen MITF homodimerization, bead proximity signal; inhibition, % at 2.6 µM; in the data active = inhibition above about 50%;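 also: 0% = vehicle wells with protein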
Target sequence (O75030 whole entry, looked up): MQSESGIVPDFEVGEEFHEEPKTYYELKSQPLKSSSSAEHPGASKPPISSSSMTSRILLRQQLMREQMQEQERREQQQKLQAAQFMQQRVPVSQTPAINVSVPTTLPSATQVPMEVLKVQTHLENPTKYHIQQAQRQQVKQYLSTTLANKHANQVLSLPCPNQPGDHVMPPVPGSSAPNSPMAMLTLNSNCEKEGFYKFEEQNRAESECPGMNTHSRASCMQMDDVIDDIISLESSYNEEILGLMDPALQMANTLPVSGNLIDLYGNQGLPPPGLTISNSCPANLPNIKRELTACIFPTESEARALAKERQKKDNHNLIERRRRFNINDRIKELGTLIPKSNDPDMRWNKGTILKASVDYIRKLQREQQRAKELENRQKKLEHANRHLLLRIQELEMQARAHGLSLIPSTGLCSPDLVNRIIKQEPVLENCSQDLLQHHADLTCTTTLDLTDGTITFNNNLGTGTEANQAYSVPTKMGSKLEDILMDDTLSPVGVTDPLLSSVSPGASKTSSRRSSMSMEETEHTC
GPR151 confirm: human GPR151 activation, confirmation screen; shares compounds with GPR151 activ; GPR151 PathHunter beta-arrestin cells, luminescence, 90 min; % of EA-reagent control over plate median; activation, % at 11.2 µM; 6,700 tested, under 10 active;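 active = mean percent activation across replicates above the confirmation screen cutoff of 4.91%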
GPR119 ag: GPR119 activation, counter-screen for GPR151 activators | shares compounds with GPR151 activ | GPR119 PathHunter beta-arrestin cells, luminescence, 90 min; 0 = compound-well median, 100 = enzyme-acceptor control | activation, % at 11.2 µM | 6,700 tested, 0.3% active;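 active = mean percent activation in the counterscreen above 29.09%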;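 also: counterscreen on off-target GPR119 to flag nonselective hits from the GPR151 activator screen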
Numbers without * were called inactive.

How did CC(O)CNCCOc1cccc(C(F)(F)F)c1 (stereo not drawn) do in these assays?
TEAD-YAP inh: 5; GPR151 activ: 2; FBW7 act: 0; MITF primary: 31

Results for CCc1ccccc1OCC(=O)NCc1ccccc1 ?
TEAD-YAP inh: -5; GPR151 activ: 5.8*; FBW7 act: 1; MITF primary: 12; GPR151 confirm: 0; GPR119 ag: 0

How did CCC(Oc1ccccc1)C(=O)N1C(=O)c2cccc(N)c2C1=O (stereo not drawn) do in these assays?
TEAD-YAP inh: -8; GPR151 activ: 0; FBW7 act: 0; MITF primary: 11

What do the screens show for `Cn1cccc1C(=O)NC(=O)CSc1cccc[n+]1[O-]`?
TEAD-YAP inh: -3; GPR151 activ: 4.9*; FBW7 act: 0; MITF primary: -1; GPR151 confirm: 1; GPR119 ag: 7

How did COc1ccccc1N=c1oc2c(C)ncc(CO)c2cc1C(=O)Nc1cccc(F)c1 do in these assays?
TEAD-YAP inh: 6; GPR151 activ: 0; FBW7 act: 0; MITF primary: 18

How did CCOc1ccc(C(=O)Nc2ccc(S(=O)(=O)NC(C)(C)C)cc2)cc1OCC do in these assays?
TEAD-YAP inh: 2; GPR151 activ: 5.9*; FBW7 act: 0; MITF primary: 24; GPR151 confirm: 1; GPR119 ag: -4

Results for O=C(Cc1ccc([N+](=O)[O-])cc1)NC1C2CC3CC(C2)CC1C3 (stereo not drawn) ?
TEAD-YAP inh: -6; GPR151 activ: -1; FBW7 act: 0; MITF primary: -2

Results for COc1ccc(-c2cc(C(F)(F)F)n3nc(C(=O)NCCc4ccccc4)cc3n2)cc1 ?
TEAD-YAP inh: 2; GPR151 activ: 13*; FBW7 act: 0; MITF primary: 14; GPR151 confirm: 0; GPR119 ag: -3

What do the screens show for `CCOc1cccc(/C=N/NC(=O)c2ccc(C)cc2C)c1O`?
TEAD-YAP inh: 0; GPR151 activ: 0; FBW7 act: -1; MITF primary: -4

What do the screens show for `CCCCCOC(=O)C1=C(C)N(C)C(=O)NC1c1ccccc1Cl` (stereo not drawn)?
TEAD-YAP inh: 2; GPR151 activ: 5.0*; FBW7 act: 0; MITF primary: -3; GPR151 confirm: 1; GPR119 ag: 12

How did Cc1cc(Cl)c(OCCn2ccnc2)c(Br)c1 do in these assays?
TEAD-YAP inh: -16; GPR151 activ: -1; FBW7 act: 0; MITF primary: 27

Results for CN(C)C(=O)c1cc(CNCc2cccc(Cl)c2)cc(NC(=O)c2ccccn2)c1 ?
TEAD-YAP inh: -4; GPR151 activ: 1; FBW7 act: 0; MITF primary: -14

What do the screens show for `CCCCOC(=O)c1cc2cc(Br)cc(Br)c2oc1=O`?
TEAD-YAP inh: -2; GPR151 activ: 0; FBW7 act: 0; MITF primary: 4

How did COc1ccc2c(c1)sc(=NC(=O)CS(=O)(=O)c1ccc(F)cc1)n2C do in these assays?
TEAD-YAP inh: 6; GPR151 activ: 5.8*; FBW7 act: -1; MITF primary: 4; GPR151 confirm: 1; GPR119 ag: 8

Results for CCC(C)C1N=C2c3ccccc3N=C(SCC(N)=O)N2C1=O (stereo not drawn) ?
TEAD-YAP inh: 0; GPR151 activ: 2; FBW7 act: 0; MITF primary: 7

How did O=C(O)c1c(Br)sc(-c2ccccc2)c1-c1ccccc1 do in these assays?
TEAD-YAP inh: -11; GPR151 activ: 7.1*; FBW7 act: 0; MITF primary: -1; GPR151 confirm: 0; GPR119 ag: -2

How did COc1cc(/C=N/O)cc(Cl)c1OS(=O)(=O)c1ccc(C)cc1 do in these assays?
TEAD-YAP inh: -15; GPR151 activ: 4.9*; FBW7 act: 0; MITF primary: -7; GPR151 confirm: -1; GPR119 ag: -15

What do the screens show for `O=C(Nc1cccc(NCc2ccc3c(c2)OCO3)c1)c1ccccc1Cl`?
TEAD-YAP inh: 10; GPR151 activ: 0; FBW7 act: 0; MITF primary: 4

What do the screens show for `CCCn1c(C)cc(=O)c2cc([N+](=O)[O-])ccc21`?
TEAD-YAP inh: 1; GPR151 activ: 11*; FBW7 act: 0; MITF primary: 15; GPR151 confirm: 0; GPR119 ag: -6

Screens as filed in PubChem.
